# Laboratory results from PubChem BioAssay AID504332 (National Center for Advancing Translational Sciences (NCATS), 2011).
# Values joined by “and” are separate entries in the source; they are usually repeats but may differ in a detail not shown here. Identical values can stand only once. About 31,000 (8.9%) of roughly 350,000 compounds were called active. Inconclusive results (about 15%) are left out. This is one part of a sample in which actives are shown more often than they occur. A number with no mark means an inactive call. Calls follow the shape of the dose curve; as a rule, active = well fitted inhibition curve with a large enough effect; inconclusive = small, poorly fitted or top-dose-only effect; inactive = no such curve, though single readings can be large or run the other way.
# Target: Histone-lysine N-methyltransferase EHMT2 (Homo sapiens) (UniProt Q96KQ7)
# Sequence (Q96KQ7 913-1193 limits assumed): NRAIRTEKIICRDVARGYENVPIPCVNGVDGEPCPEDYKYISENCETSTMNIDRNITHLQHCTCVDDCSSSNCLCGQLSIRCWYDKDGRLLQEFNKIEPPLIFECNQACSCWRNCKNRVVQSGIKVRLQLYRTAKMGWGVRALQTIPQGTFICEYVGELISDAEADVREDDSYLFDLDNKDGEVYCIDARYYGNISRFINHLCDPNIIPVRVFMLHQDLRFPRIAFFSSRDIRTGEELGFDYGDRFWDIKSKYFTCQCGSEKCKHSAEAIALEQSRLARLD
# Test: qHTS Assay for Inhibitors of Histone Lysine Methyltransferase G9a; also: nearly all actives have a fitted effect of over 75% in size
# Details: G9a H3K9 monomethylation, AlphaScreen, 2 h; series mostly up to 59 µM; activity, negative = inhibition: at the top concentration
# Outline: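 G9a (20 nM) preincubated 15 min RT with compounds, then 500 nM biotinylated H3K9 peptide and 20 uM SAM added; 2 h RT reaction. Monomethyl-H3K9 product detected by AlphaScreen with anti-H3K9me1 antibody, streptavidin donor and anti-rabbit IgG acceptor beads.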
# % is scaled to controls: 0 for no effect and ±100 for the full control effect; potency is read from the fitted curve at half-maximal effect.
SMILES,"activity, negative = inhibition",Potency
COc1ccc(-c2cc(C3CCN(c4ncccc4[N+](=O)[O-])CC3)[nH]n2)cc1,,50.1 µM (active)
O=C(COC(=O)c1ccc([N+](=O)[O-])cc1Cl)NC(=O)c1ccccc1,-29.5% [at 102 µM],
CCc1nnc(SCC(=O)Nc2cc(OC)ccc2OC)nc1CC,5.36%,
Cc1cccc(C(CC(=O)NCC2(c3ccccc3)CCCC2)c2ccccc2)c1O (stereo not drawn),1.08%,
COc1ccc(-c2cc(C(=O)NCCCN3CCCC3=O)c3ccccc3n2)cc1OC,15% [at 2.33 µM],
C=CCN1CN(S(=O)(=O)c2ccc(OC)cc2)c2nc3ccccc3nc21,,7.08 µM (active)
Cc1ccc(NC(=O)c2c(NC(=O)CCC(=O)O)sc3c2CCCCC3)cc1,,28.2 µM (active)
OC(COc1ccc(Br)cc1)CN1CCCC1 (stereo not drawn),,inactive
COc1ccc(C)cc1NC(=O)CSc1nnc2ccc(-c3ccccn3)nn12,2.04% [at 0.501 µM],
Cc1ccc2c(c1)-c1c(cnn1CC(=O)Nc1ccccc1C#N)CO2,19%,
CN(C(=O)COC(=O)Cn1cnc2c1c(=O)n(C)c(=O)n2C)C1(C#N)CCCCC1,24% [at 12.7 µM],
CCCN1CCN(C(=O)CCCNC(=O)c2ccc(Cl)cc2)CC1,-12.5% [at 102 µM],
COc1ccc(NC(=O)c2cnc(Nc3ccc(C)c(Cl)c3)c3ccccc23)cc1OC,3.97%,
O=C(Nc1ccc2ccccc2c1)/C(=C\c1ccc2c(c1)OCO2)NC(=O)c1ccco1,-19.2%,
Cc1ccc(CN(Cc2cccnc2)C(=S)Nc2cc(Cl)ccc2C)cc1,4.45% [at 102 µM],
CCOc1ccccc1CNC(=O)c1ccc(-n2c(C)cc3c2CCC(C)C3)cc1 (stereo not drawn),-15.9%,
COC(=O)c1ccccc1SC1CC(=O)N(c2cccc(C)c2)C1=O (stereo not drawn),,44.7 µM (active)
CCC(=O)Nc1cccc(C(=O)OCc2cc(=O)n3nc(CC)sc3n2)c1,-1.91% [at 12.7 µM],
CC(=O)Nc1ccc(S(=O)(=O)N2CCN(CCCOc3cc(C)ccc3C)CC2)cc1,-3.97% [at 12.7 µM],
O=C(CCC(=O)N1CC2CCCN2c2ccccc21)NCc1ccccc1Cl (stereo not drawn),-28.5%,
COc1ccc(N(C(=O)c2cccnc2)S(=O)(=O)c2ccc3c(c2)n(C)c(=O)n3C)cc1,-0.924% [at 12.7 µM],
C=C1CCC(N(O)c2cc(C)on2)C(=C)CCC2C1CC2(C)C (stereo not drawn),-0.801% [at 0.501 µM],
CCCc1cc(=O)oc2c(C)c(OCC(=O)Nc3ccccn3)ccc12,-3.15% [at 0.0925 µM],
COC(=O)c1[nH]c2ccc(Br)cc2c1NC(=O)Oc1ccccc1,,11.2 µM (active)

SMILES,"activity, negative = inhibition",Potency
Cc1ccc(OCC(=O)N2CCN(S(=O)(=O)c3ccc(Cl)s3)CC2)cc1C,6.17% [at 2.33 µM],
CC(=O)c1c(C)[nH]c(C(=O)CN2C(=O)NC(C)(C)C2=O)c1C,3.15% [at 0.501 µM],
Cc1ccc(C(=O)CNc2ccc(F)cc2)cc1,0.291%,
CCOC(=O)c1[nH]c(C)c(CCC(=O)NCc2ccccc2C)c1C,13.7%,
COc1ccc(NC(=O)CSc2nccn2Cc2ccc3c(c2)OCO3)cc1,-12.2%,
COc1cc(OC)c(C(=S)N2CCCC2)cc1OC,10.9% [at 0.501 µM],
Cc1nc2cc(NC(=O)Nc3cccc(F)c3)ccc2n1C,23.6% [at 12.7 µM],
Cc1ccccc1C(=O)NCC(c1ccco1)N1CCc2ccccc21 (stereo not drawn),12% [at 2.33 µM],
Cc1cc(C)cc(NS(=O)(=O)c2ccc(-c3cc(C)no3)s2)c1,-5.96%,
O=C(CNC(=O)C(c1ccccc1)c1ccccc1)N/N=C\c1ccc2c(c1)OCO2,25.4%,
CN(CCNC(=O)c1cc2c(-c3ccccc3F)nn(C)c2s1)C1CCCCC1,-14.4% [at 102 µM],
CNc1ccc(-c2nc(-c3ccccc3C)no2)cc1[N+](=O)[O-],-37.9%,
O=C(CN1CCN(c2ccc(Cl)cc2)CC1)c1ccccc1,,8.91 µM (active)
Cc1c(C)n2c(SCC(=O)N3CCCC3)nnc2[nH]c1=O,6.3%,
COc1ccccc1CCNC(=O)c1cccn1-c1nnc(N2CCCCC2)s1,-7.53%,
COC(=O)c1ccc(NC(=O)CSc2nnc(Cc3cccn3C)n2-c2ccc(F)cc2)cc1,,44.7 µM (active)
O=S(=O)(NCCCN1CCOCC1)c1ccc(F)c(Cl)c1,27% [at 12.7 µM],
O=S(=O)(c1ccc(Br)cc1)c1nnn2c1nc(N1CCOCC1)c1sccc12,-3.15%,
COC(=O)CN1C(=O)CSc2ccc(S(=O)(=O)Nc3cc(C)ccc3C)cc21,-6.35%,
CCCCn1c(N)c(N(CCC(C)C)C(=O)COC(=O)c2cccnc2OCC)c(=O)[nH]c1=O,10.4%,
COc1cc(/C=C(\C#N)c2nc3c(s2)CC(C)CC3)ccc1O (stereo not drawn),,50.1 µM (active)
O=c1[nH]c(=S)[nH]c2[nH]c(=S)[nH]c12,,1.58 µM (active) and 1.26 µM (active)
COc1cccc(OCCCN2CCCCCC2)c1,,11.2 µM (active)
CC(C)NC(=S)N1CCN(S(C)(=O)=O)CC1,11.9%,
